Measured values: PubChem BioAssay (NCI)
This is part of a sample that, as a whole, favours compounds with a hit. Of some 83,000 tested, about 20% had one in any assay.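 Testing used 96-well plates and a 48-hour single-concentration exposure. Example: -40 means 40% of the starting cells died.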 Unmarked numbers belong to inactive results. Active and inactive are the calls of the source. How the source made its calls: active means growth percent below 10; inactive means the rest.

Key:
Assay in all cases: NCI-60 one-dose screen, 48 h (100 = growth as untreated, 0 = no growth, -100 = all killed)
Conditions in all cases: 10 µM unless noted
[1] = system: DU-145 prostate
[2] = system: K-562 leukemia
[3] = system: MALME-3M melanoma
[4] = system: MDA-MB-231 breast
[5] = system: RXF 393 renal
[6] = system: SF-268 CNS
[7] = system: SF-295 CNS
[8] = system: SF-539 CNS
[9] = system: UACC-257 melanoma
[10] = system: M14 melanoma
[11] = system: HCT-15 colon
[12] = system: HT29 colon
[13] = system: SNB-75 CNS
[14] = system: SNB-19 CNS
[15] = system: U251 CNS
[16] = system: PC-3 prostate
[17] = system: SK-MEL-5 melanoma
[18] = system: UACC-62 melanoma
[19] = system: SK-MEL-28 melanoma

| SMILES | growth [1] | growth [2] | growth [3] | growth [4] | growth [5] | growth [6] [%] | growth [7] [%] | growth [8] | growth [9] [%] | growth [10] [%] | growth [11] [%] | growth [12] [%] | growth [13] [%] | growth [14] [%] | growth [15] | growth [16] [%] | growth [17] | growth [18] [%] | growth [19] [%] |
| --- | --- | --- | --- | --- | --- | --- | --- | --- | --- | --- | --- | --- | --- | --- | --- | --- | --- | --- | --- |
| COc1ccc2oc(=O)c(C3(C)NC(=O)c4c(/C=C/C(=O)OC(C)(C)C)cccc4N3)cc2c1 (stereo unspecified) | 69.5% | 25.5% | 40.5% | 49.1% | 40.3% | 58.1 | 39.3 | 67.6% | 32.6 | 48.7 | 32.6 | 39.1 | 56.3 | 50.8 | 48.4% | 15.6 | -59.8% (active) | 20.4 | 40.6 |
| Cc1cc2c(cc1Cl)C(=O)/C(=C/c1ccccc1)O2 | -94.3% (active) | 9.17% (active) | -46.8% (active) | -36.5% (active) | -33.9% (active) | 64 | 24.9 | -98.5% (active) | 36.1 | 30.9 | 13.3 | 38.6 | 52.5 | 34.6 | 8.18% (active) | 29.8 | -75.4% (active) | 29.3 | 49.9 |
| Cc1cc2c(cc1Cl)C(=O)/C(=C/c1ccc(F)cc1)O2 | 118% | 77.6% | 100% | 90.1% | 95.7% | 117 | 98.9 | 85.9% | 106 | 96.8 | 97.8 | 102 | 95 | 90.3 | 89.9% | 91.1 | 93% | 76.6 | 111 |
| CCN1C(=O)/C(=N\N=C(/C)c2ccc3c(c2)Nc2ccccc2S3)c2cc(Cl)ccc21 | 71.8% | 38.2% | 35.9% | 66.8% | 65.9% | 43.8 | 43.2 | 73.3% | 25.7 | 67.5 | 46.7 | 71.6 | 76 | 64.4 | 73.7% | 40.5 | 7.2% (active) | 32.7 | 47.2 |
